Measurements: PubChem BioAssay AID540359 (Broad Institute, 2011)
Potency and affinity values are given separately. The source made the active and inactive calls. Entries that show only a call come without a potency. How the calls were made is not given here.

Biological target: UDP-galactopyranose mutase (Mycobacterium tuberculosis (strain ATCC 25618 / H37Rv)) (UniProt P9WIQ1)
Assay: UDP galactopyranose mutase inhibitors, Mycobacterium tuberculosis, cherry pick dose confirmation (AID 540359)

Sequence of UDP-galactopyranose mutase (Mycobacterium tuberculosis (strain ATCC 25618 / H37Rv)) (P9WIQ1 whole entry, looked up): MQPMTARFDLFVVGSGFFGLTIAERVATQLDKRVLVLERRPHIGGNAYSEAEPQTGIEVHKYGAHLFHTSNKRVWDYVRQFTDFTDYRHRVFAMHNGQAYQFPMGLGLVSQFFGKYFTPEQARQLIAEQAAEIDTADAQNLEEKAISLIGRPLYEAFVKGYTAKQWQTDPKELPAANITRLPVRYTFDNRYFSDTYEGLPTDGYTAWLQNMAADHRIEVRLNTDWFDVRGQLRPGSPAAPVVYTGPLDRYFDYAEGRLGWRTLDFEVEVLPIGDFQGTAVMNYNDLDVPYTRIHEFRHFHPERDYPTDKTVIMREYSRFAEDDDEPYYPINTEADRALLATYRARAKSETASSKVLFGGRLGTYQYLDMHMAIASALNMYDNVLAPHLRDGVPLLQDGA

| SMILES | outcome |
| --- | --- |
| CC(=O)N1CCN(S(=O)(=O)c2cccc(C(=O)NNC(=O)Cn3nc(C)cc3C)c2)CC1 | inactive |
| CC(C)OC(=O)CC(=O)c1sc2nc3c(cc2c1N)CN(C)CC3 | inactive |
| Cc1ccccc1OCCn1cc(C(=S)N2CCCC2)c2ccccc21 | inactive |
| COc1ccc2[nH]c(C)c(CCN(Cc3cccs3)C(=S)Nc3ccccc3OC)c2c1 | inactive |
| O=C(NC(=S)Nn1cnnc1)c1ccccc1Cl | inactive |
| Cc1c(N=C2N=C(NC(=O)c3ccc(F)cc3)c3ccccc32)c(=O)n(-c2ccccc2)n1C | inactive |
| COc1ccccc1NC(=O)C1CCN(S(=O)(=O)c2cccs2)CC1 | inactive |
| O=C(Nc1ccccc1F)C(=Cc1sc(N2CCOCC2)nc1-c1ccccc1)C(=O)Nc1ccccc1F | inactive |
| CCN(CC)S(=O)(=O)c1ccc2c(c1)c(=O)c(C(=O)NCc1ccco1)cn2C | inactive |
| CCC1=NN2C(=N)/C(=C\c3cccn3-c3ccc(OC)cc3)C(=O)N=C2S1 | inactive |
| O=C(N=c1ccn(-c2nc3ccccc3nc2NS(=O)(=O)c2ccc(Cl)cc2)cc1)c1cccs1 | inactive |
| O=C(/C=C/c1ccc2c(c1)OCO2)c1c(O)n(CCc2ccccc2)c(=O)[nH]c1=O | inactive |
| CCc1ccc(C(CC(=O)c2ccc(Cl)cc2)C(=O)O)cc1 (stereo unspecified) | inactive |
| COc1ccc(C(=O)NCC(=O)N2CCN(C(=O)c3ccco3)CC2)cc1[N+](=O)[O-] | inactive |
| Cc1cc(C(=O)OCC(=O)Nc2c(Cl)cccc2Cl)c(C)o1 | inactive |
| N=c1n(CCN2CCCC2)c2ccccc2n1CC(O)c1ccco1 (stereo unspecified) | inactive |
